# “And” between values parts separate entries of the source, which are not always exact repeats. Equal values may be shown once. Inconclusive results are not listed. Entries that show only a call come without a potency. The source made the active and inactive calls. The call rests on the fitted dose curve; in most records, active means well fitted curve in the direction sought with a large enough effect; inconclusive means small, poorly fitted or top-dose-only effect, or another doubt; inactive means no such curve, though single readings can be large; an effect the other way counts as inactive or inconclusive.
# Tests used:
# [1] = qHTS of pediatric cancer cell lines to identify multiple opportunities for drug repurposing: Primary screen for OHS-50 cells (AID 1347103); further: nearly all actives have a fitted effect of over 40% in size; further: potency means the concentration at half of the fitted maximal effect
# In short: (§1)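 Cells (500-1,000/well) rested 5 h, then received compounds for 48 h; metabolically active cells were measured by CellTiter-Glo luminescence. Final concentrations spanned up to 46 µM (MIPE, 11-point) or 0.59 nM-46 µM (NPC, 8-point) in primary screens, 11-point in follow-ups.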
# [2] = qHTS of pediatric cancer cell lines to identify multiple opportunities for drug repurposing: Primary screen for RD cells (AID 1347104); further: nearly all actives have a fitted effect of over 55% in size; further: potency means the concentration at half of the fitted maximal effect
# In short: (§2)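 Following a 5-hour attachment period, cells at 500-1,000/well received compounds and were cultured for 48 hours. CellTiter-Glo was added and luminescence read to estimate viable, metabolically active cells.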
# [3] = qHTS of pediatric cancer cell lines to identify multiple opportunities for drug repurposing: Primary screen for MG 63 (6-TG R) cells (AID 1347105); further: nearly all actives have a fitted effect of over 50% in size; further: potency means the concentration at half of the fitted maximal effect
# In short: as §2
# [4] = qHTS of pediatric cancer cell lines to identify multiple opportunities for drug repurposing: Primary screen for control Hh wild type fibroblast cells (AID 1347106);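 further: series mostly up to about 46 µM; a drop in luminescence marks cytotoxicity and a rise apparent proliferation; nearly all actives have a fitted effect of over 55% in size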
# In short: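 Viability after 48 h compound treatment at 37C, 500-1,000 cells/well, read as ATP luminescence with CellTiter-Glo. Primary screens used 11-point (MIPE, 0.78 nM-46 µM) or 8-point (NPC, 0.59 nM-46 µM) final concentrations; follow-up screens used 11-point dilutions.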
# [5] = qHTS of pediatric cancer cell lines to identify multiple opportunities for drug repurposing: Primary screen for Rh18 cells (AID 1347102); further: nearly all actives have a fitted effect of over 65% in size
# In short: as §1
# [6] = qHTS of pediatric cancer cell lines to identify multiple opportunities for drug repurposing: Primary screen for Rh41 cells (AID 1347108); further: nearly all actives have a fitted effect of over 70% in size; further: potency means the concentration at half of the fitted maximal effect
# In short: as §2
# [7] = qHTS of pediatric cancer cell lines to identify multiple opportunities for drug repurposing: Primary screen for BT-12 cells (AID 1347101); further: nearly all actives have a fitted effect of over 25% in size; further: potency means the concentration at half of the fitted maximal effect
# In short: as §1
# [8] = qHTS of pediatric cancer cell lines to identify multiple opportunities for drug repurposing: Primary screen for Rh30 cells (AID 1347107); further: series mostly up to about 46 µM; nearly all actives have a fitted effect of over 75% in size
# In short: as §1
# [9] = qHTS of pediatric cancer cell lines to identify multiple opportunities for drug repurposing: Confirmatory screen for NB1643 cells (AID 1347109); further: nearly all actives have a fitted effect of over 45% in size
# In short: as §1
structure (smiles),measurement,setting,value
COc1ccc(-c2c(-c3ccc(O)cc3O)n[nH]c2C)cc1,Potency,[1],44.4 µM (active)
same,Potency,[2],inactive
same,Potency,[3],inactive
same,Potency,[4],inactive
Cc1cc(-c2ccc(CC(=O)Nc3ccc(-c4cccnc4)cc3)cc2)ccn1,Potency,[5],inactive
same,Potency,[3],inactive
same,Potency,[4],inactive
Cc1c(CCOc2ccc(C(=O)O)cc2)c2cc(Cl)ccc2n1C(c1ccccc1)c1ccccc1,Potency,[5],inactive
same,Potency,[3],inactive
same,Potency,[4],inactive
same,Potency,[6],inactive
C[C@@H]1CN(Cc2ccc(F)cc2)[C@@H](C)CN1C(=O)c1cc2c(C(=O)C(=O)N(C)C)cn(C)c2cc1Cl,Potency,[5],inactive
same,Potency,[2],0.833 µM (active)
same,Potency,[6],14.8 µM (active)
CCOC(=O)N1CCC(=C2c3ccc(Cl)cc3CCc3cccnc32)CC1,Potency,[1],24.3 µM (active) and 21.9 µM (active)
same,Potency,[3],13.3 µM (active)
same,Potency,[4],inactive
same,Potency,[6],23.5 µM (active) and 23.7 µM (active)
CCCS(=O)(=O)Nc1ccc(F)c(C(=O)c2c[nH]c3ncc(Cl)cc23)c1F,Potency,[1],13.7 µM (active)
same,Potency,[2],18.7 µM (active)
same,Potency,[6],inactive
O=C(Nc1cccnc1)N1CCC(Cc2cccc(Oc3ccc(C(F)(F)F)cn3)c2)CC1,Potency,[7],10.9 µM (active)
same,Potency,[3],inactive
same,Potency,[4],inactive
same,Potency,[6],inactive
Cn1c(=O)c(F)c(Nc2ccc(I)cc2F)c2c(=O)n(C[C@@H](O)CO)cnc21,Potency,[1],inactive
same,Potency,[2],0.0296 µM (active)
same,Potency,[3],inactive
same,Potency,[8],inactive
CCc1cncnc1N1CCN(Cc2nc3ccc(C(F)(F)F)cc3[nH]2)CC1,Potency,[7],12.2 µM (active)
same,Potency,[4],inactive
CCCn1c(=O)c2[nH]c(C34CC5CC3C[C@@H](C5)C4)nc2n(CCC)c1=O,Potency,[7],inactive
same,Potency,[4],inactive
Cn1cc(-c2ccc3nnc(C(F)(F)c4ccc5ncccc5c4)n3n2)cn1,Potency,[2],inactive
same,Potency,[4],inactive
Cc1cccc(-c2[nH]c(C(C)(C)C)nc2-c2ccc3nccnc3c2)n1,Potency,[7],24.3 µM (active)
same,Potency,[3],inactive
same,Potency,[4],inactive
same,Potency,[8],inactive
same,Potency,[6],2.96 µM (active)
COc1ccccc1[C@H](c1cccc2ccccc12)[C@@](C)(C#N)C(=O)N1CCC(c2cccc(C(F)(F)F)c2)CC1,Potency,[4],inactive
same,Potency,[8],inactive
same,Potency,[6],5.9 µM (active)
CCOc1cc(C(=O)Nc2ccc(Cl)c(-c3nc4ccccc4[nH]3)c2)cc(OCC)c1OCC,Potency,[7],inactive
same,Potency,[1],inactive
same,Potency,[3],inactive
O=c1ncn2nc(Sc3ccc(F)cc3F)ccc2c1-c1c(Cl)cccc1Cl,Potency,[5],inactive
same,Potency,[2],inactive
same,Potency,[3],inactive
same,Potency,[4],inactive
same,Potency,[8],inactive
C[C@]1(c2nc3c(C(N)=O)cccc3[nH]2)CCCN1,Potency,[5],inactive
same,Potency,[3],inactive
same,Potency,[4],inactive
same,Potency,[9],inactive
CC1(C)Cc2c(-c3ccccc3)c(-c3ccc(Cl)cc3)c(CC(=O)O)n2C1,Potency,[4],inactive
CCN(CC)CCCC(C)Nc1ccnc2cc(Cl)ccc12 (stereo not drawn),Potency,[7],3.43 µM (active)
same,Potency,[3],11.8 µM (active)
same,Potency,[4],inactive
same,Potency,[8],inactive
same,Potency,[6],inactive
same,Potency,[9],inactive
Cn1cnc2c(F)c(Nc3ccc(Br)cc3Cl)c(C(=O)NOCCO)cc21,Potency,[1],inactive
same,Potency,[4],inactive
same,Potency,[6],14.8 µM (active)
CCc1cc(Nc2nccc(-c3c(-c4ccc(OC)c(C(=O)Nc5c(F)cccc5F)c4)nc4ccccn34)n2)c(OC)cc1N1CCC(N2CCN(S(C)(=O)=O)CC2)CC1,Potency,[3],18.7 µM (active)
COc1ccc(-c2ccc3c(N4CCOC[C@H]4C)nc(N4CCOC[C@H]4C)nc3n2)cc1CO,Potency,[1],0.0544 µM (active)
same,Potency,[2],0.0372 µM (active)
same,Potency,[3],0.0187 µM (active)
same,Potency,[8],inactive
same,Potency,[6],0.0418 µM (active)
CC(=O)NC(C)c1ccc(Oc2ccc(OC(C)C)cc2)cc1 (stereo not drawn),Potency,[7],19.3 µM (active)
same,Potency,[4],inactive
CCOC(=O)N[C@@H]1CC[C@@H]2[C@@H](C1)C[C@H]1C(=O)O[C@H](C)[C@H]1[C@@H]2C=Cc1ccc(-c2cccc(F)c2)cn1,Potency,[3],inactive
same,Potency,[4],inactive
Nc1nc2ccc(OC(F)(F)F)cc2s1,Potency,[5],inactive
same,Potency,[2],inactive
same,Potency,[3],inactive
same,Potency,[4],inactive
same,Potency,[8],inactive
same,Potency,[6],inactive
NNCCc1ccccc1,Potency,[5],inactive
same,Potency,[3],inactive
same,Potency,[4],inactive
same,Potency,[8],inactive
same,Potency,[6],inactive
CCC(C)n1ncn(-c2ccc(N3CCN(c4ccc(OC[C@H]5CO[C@](Cn6cncn6)(c6ccc(Cl)cc6Cl)O5)cc4)CC3)cc2)c1=O (stereo partly drawn),Potency,[5],inactive
same,Potency,[3],inactive
same,Potency,[4],inactive
same,Potency,[8],inactive
same,Potency,[6],inactive
same,Potency,[9],inactive
COc1ccc(-c2ccc3c(N4CCOCC4)nc(N4C[C@@H](C)O[C@@H](C)C4)nc3n2)cc1CO,Potency,[3],0.187 µM (active)
same,Potency,[8],inactive
same,Potency,[6],0.743 µM (active)
CCC(=O)N[C@H]1CC[C@H](C(=O)N(C)c2ccc(-c3nc4ccccc4o3)cc2)C1,Potency,[5],inactive
same,Potency,[1],19.3 µM (active)
same,Potency,[2],3.32 µM (active)
same,Potency,[8],inactive
O=C(NOC[C@H](O)CO)c1ccc(F)c(F)c1Nc1ccc(I)cc1F,Potency,[5],inactive
same,Potency,[1],inactive
same,Potency,[9],inactive
Cc1ccc(NC(=O)c2cccc(C(C)(C)C#N)c2)cc1Nc1ccc2ncn(C)c(=O)c2c1,Potency,[2],1.18 µM (active)
same,Potency,[3],inactive
same,Potency,[4],inactive
COc1ccc(CCN2CCN(CCCc3ccccc3)CC2)cc1OC,Potency,[5],inactive
same,Potency,[3],inactive
same,Potency,[4],inactive
same,Potency,[8],inactive
same,Potency,[6],inactive
CC[C@@H](C)[C@H](NC(=O)[C@H](CC1CCCCC1)NC(=O)c1ccno1)C(=O)N1CCC2(CCc3ccccc32)CC1,Potency,[1],17.2 µM (active)
same,Potency,[3],inactive
same,Potency,[4],inactive
